Assay results reported in PubChem BioAssay AID1159580 (chemical genetic matrix, 2015).
Among all 5,500 compounds or so, about 2,000 (36%) were called active. Another 18% or so got no clear call; they are omitted. Rule as the data show it: active = normalized growth mostly below about 0.91 (no sharp cut-off); inconclusive = no clear call, values can overlap the other calls; inactive = mostly above about 0.92. Some of the results follow.

Experiment: chemical genetic growth profiling, strain panel (AID 1159580);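 also: tested at 20 µM; growth read once vehicle control cultures reached saturation at 30 °C; 1 = growth at the plate median or of vehicle wells; lower values mean less growth of the strain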
Details: growth OD

Measured: normalized growth

O=C1OCCN1/N=C\c1ccc([N+](=O)[O-])o1
inactive: S. cerevisiae deletion strains, locus YJR075W, strain HOC1, active compounds read low 0.981 | S. cerevisiae deletion strains, locus YKL009W, strain mrt4, active compounds read low 0.915 | S. cerevisiae deletion strains, locus YKL068W, active compounds read low 0.999 | S. cerevisiae deletion strains, locus YKL085W, strain MDH1 (second series), active compounds read low 0.99 | S. cerevisiae deletion strains, locus YKL085W, strain MDH1, active compounds read low 0.99 | S. cerevisiae deletion strains, locus YKL160W, strain elf1, active compounds read low 0.984 | S. cerevisiae deletion strains, locus YKR001C, strain vps1, active compounds read low 0.938 | S. cerevisiae deletion strains, locus YKR026C, strain gcn3, active compounds read low 1 | S. cerevisiae deletion strains, locus YKR091W, strain srl3, active compounds read low 0.997 | S. cerevisiae deletion strains, locus YLL001W, strain dnm1, active compounds read low 0.978 | S. cerevisiae deletion strains, locus YLL026W, active compounds read low 0.988 | S. cerevisiae deletion strains, locus YLL041C, strain sdh2, active compounds read low 1 | S. cerevisiae deletion strains, locus YLR027C, strain aat2, active compounds read low 0.955 | S. cerevisiae deletion strains, locus YLR058C, strain SHM2, active compounds read low 0.967 | S. cerevisiae deletion strains, locus YLR102C, strain apc9, active compounds read low 0.988 | S. cerevisiae deletion strains, locus YLR113W, strain HOG1, active compounds read low 0.869 | S. cerevisiae deletion strains, locus YLR221C, strain rsa3, active compounds read low 0.975 | S. cerevisiae deletion strains, locus YLR258W, strain gsy2, active compounds read low 0.976 | S. cerevisiae deletion strains, locus YLR262C, strain YPT6 (second series), active compounds read low 0.888 | S. cerevisiae deletion strains, locus YLR262C, strain YPT6, active compounds read low 0.683 | S. cerevisiae deletion strains, locus YLR320W, strain mms22, active compounds read low 0.956 | S. cerevisiae deletion strains, locus YLR330W, strain CHS5, active compounds read low 1 | S. cerevisiae deletion strains, locus YLR342W, strain FKS1 (second series), active compounds read low 0.943 | S. cerevisiae deletion strains, locus YLR342W, strain FKS1, active compounds read low 1 | S. cerevisiae deletion strains, locus YLR357W, strain rsc2, active compounds read low 1.03 | S. cerevisiae deletion strains, locus YLR370C, strain arc18, active compounds read low 0.942 | S. cerevisiae deletion strains, locus YLR371W, strain rom2, active compounds read low 0.99 | S. cerevisiae deletion strains, locus YLR384C, strain iki3, active compounds read low 1 | S. cerevisiae deletion strains, locus YLR418C, strain cdc73, active compounds read low 0.847 | S. cerevisiae deletion strains, locus YML016C, strain PPZ1, active compounds read low 0.987 | S. cerevisiae deletion strains, locus YML120C, strain ndi1, active compounds read low 0.965 | S. cerevisiae deletion strains, locus YML124C, strain tub3, active compounds read low 1.01 | S. cerevisiae deletion strains, locus YMR078C, strain ctf18, active compounds read low 0.976 | S. cerevisiae deletion strains, locus YMR125W, strain sto1, active compounds read low 0.93 | S. cerevisiae deletion strains, locus YMR129W, active compounds read low 1 | S. cerevisiae deletion strains, locus YMR205C, strain PFK2, active compounds read low 1.02 | S. cerevisiae deletion strains, locus YMR223W, strain ubp8, active compounds read low 0.91 | S. cerevisiae deletion strains, locus YMR231W, strain pep5, active compounds read low 0.998 | S. cerevisiae deletion strains, locus YMR307W, strain GAS1, active compounds read low 0.761 | S. cerevisiae deletion strains, locus YNL067W, strain RPL9B, active compounds read low 0.97 | S. cerevisiae deletion strains, locus YNL071W, strain lat1, active compounds read low 0.997 | S. cerevisiae deletion strains, locus YNL128W, strain TEP1, active compounds read low 0.997 | S. cerevisiae deletion strains, locus YNL183C, strain NPR1, active compounds read low 0.848 | S. cerevisiae deletion strains, locus YNL209W, strain ssb2, active compounds read low 0.979 | S. cerevisiae deletion strains, locus YNL233W, strain BNI4, active compounds read low 0.987 | S. cerevisiae deletion strains, locus YNL271C, strain bni1, active compounds read low 0.978 | S. cerevisiae deletion strains, locus YNL298W, strain CLA4, active compounds read low 0.95 | S. cerevisiae deletion strains, locus YNL307C, strain MCK1, active compounds read low 0.955 | S. cerevisiae deletion strains, locus YNL322C, strain KRE1 (second series), active compounds read low 0.992 | S. cerevisiae deletion strains, locus YNL322C, strain KRE1, active compounds read low 0.999 | S. cerevisiae deletion strains, locus YNR049C, strain mso1, active compounds read low 1.02 | S. cerevisiae deletion strains, locus YOL006C, strain TOP1, active compounds read low 0.891 | S. cerevisiae deletion strains, locus YOL012C, strain htz1 1.16 | S. cerevisiae deletion strains, locus YOL147C, strain pex11, active compounds read low 0.991 | S. cerevisiae deletion strains, locus YOR001W, strain rrp6, active compounds read low 0.904 | S. cerevisiae deletion strains, locus YOR061W, strain CKA2, active compounds read low 0.988 | S. cerevisiae deletion strains, locus YOR069W, strain VPS5, active compounds read low 0.992 | S. cerevisiae deletion strains, locus YOR070C, strain gyp1, active compounds read low 1.01 | S. cerevisiae deletion strains, locus YOR080W, strain dia2, active compounds read low 0.986 | S. cerevisiae deletion strains, locus YOR083W, strain WHI5, active compounds read low 0.962 | S. cerevisiae deletion strains, locus YOR106W, strain vam3, active compounds read low 0.938 | S. cerevisiae deletion strains, locus YOR136W, strain idh2, active compounds read low 0.959 | S. cerevisiae deletion strains, locus YOR144C, strain elg1, active compounds read low 0.969 | S. cerevisiae deletion strains, locus YOR265W, strain rbl2, active compounds read low 0.997 | S. cerevisiae deletion strains, locus YOR270C, strain vph1, active compounds read low 0.92 | S. cerevisiae deletion strains, locus YOR290C, strain snf2, active compounds read low 0.912 | S. cerevisiae deletion strains, locus YOR316C, strain cot1, active compounds read low 0.999 | S. cerevisiae deletion strains, locus YPL051W, strain arl3, active compounds read low 0.943 | S. cerevisiae deletion strains, locus YPL055C, strain LGE1, active compounds read low 0.882 | S. cerevisiae deletion strains, locus YPL078C, strain atp4, active compounds read low 0.932 | S. cerevisiae deletion strains, locus YPL106C, strain sse1, active compounds read low 0.889 | S. cerevisiae deletion strains, locus YPL240C, strain hsp82, active compounds read low 1.01 | S. cerevisiae deletion strains, locus YPL241C, strain CIN2, active compounds read low 0.988 | S. cerevisiae deletion strains, locus YPL256C, strain CLN2, active compounds read low 0.909 | S. cerevisiae deletion strains, locus YPR119W, strain clb2, active compounds read low 0.989 | S. cerevisiae deletion strains, locus YPR141C, strain kar3, active compounds read low 0.993 | S. cerevisiae deletion strains, locus YPR163C, strain tif3, active compounds read low 0.993 | S. cerevisiae deletion strains, locus YPR167C, strain met16, active compounds read low 0.986 | S. cerevisiae strains, strain wild type, active compounds read low 0.99
active: S. cerevisiae deletion strains, locus YLR039C, strain RIC1, active compounds read low 0.657 | S. cerevisiae deletion strains, locus YLR268W, strain sec22, active compounds read low 0.831 | S. cerevisiae deletion strains, locus YML032C, strain rad52, active compounds read low 0.494 | S. cerevisiae deletion strains, locus YMR058W, strain fet3, active compounds read low 0.79 | S. cerevisiae deletion strains, locus YNL153C, strain GIM3, active compounds read low 0.842 | S. cerevisiae deletion strains, locus YNL248C, strain rpa49, active compounds read low 0.84 | S. cerevisiae deletion strains, locus YNL250W, strain rad50, active compounds read low 0.713 | S. cerevisiae deletion strains, locus YNR052C, strain pop2, active compounds read low 0.899 | S. cerevisiae deletion strains, locus YOR184W, strain ser1, active compounds read low 0.862 | S. cerevisiae deletion strains, locus YOR231W, strain MKK1, active compounds read low 0.777 | S. cerevisiae deletion strains, strain wtn01, active compounds read low 0.87
